Activity calls are given as the source filed them. How the source made its calls: active means hit-call score of the fitted dose curve at least 0.9, where 1 is the maximum; inactive means score below 0.9.

Read-out in this assay: TIMP metallopeptidase inhibitor 2 (TIMP2), TIMP2 (gene 7077)
As to the kind of experiment: BSK_KF3CT_TIMP2: BioMAP Diversity Plus: KF3CT Assay for TIMP metallopeptidase inhibitor 2 (TIMP2) Biomarker Activity (AID 2283071). The settings on record: primary human keratinocytes with fibroblasts; actives raise or lower the signal. On the procedure: BSK_KF3CT is a cell-based, multiplexed-readout assay that uses keratinocytes and foreskin fibroblasts, a human skin primary cell co-culture, with measurements taken at 24 hours after chemical dosing in a 96-well plate.BSK_KF3CT_TIMP2 is an assay component measured in the BSK_KF3CT assay. It measures TIMP-2 antibody related to regulation of gene expression using ELISA technology.Data from the assay component BSK_KF3CT_TIMP2 was analyzed into 1 assay endpoint. This assay endpoint, BSK_KF3CT_TIMP2, was analyzed with bidirectional fitting relative to DMSO as the negative control and baseline of activity. Using a type of binding reporter, gain or loss-of-signal activity can be used to understand changes in the signaling as they relate to the gene TIMP2. Furthermore, this assay endpoint can be referred to as a primary readout, because this assay has produced multiple assay endpoints where this one serves a signaling function. To generalize the intended target to other relatable targets, this assay endpoint is annotated to the protease inhibitor intended target family, where the subfamily is metalloproteinase inhibitor.
The levels of cell surface (or secreted, indicated by the prefix "s") biomarker endpoints were measured by ELISA. Overt cytotoxicity to cells in confluent adherent cultures (all systems other than the BT system) was assessed by measuring total protein levels using sulforhodamine B (SRB) staining in parallel cultures at the time of biomarker measurements, indicated as SRB endpoints. For proliferation assays for adherent cell types, individual cell types are cultured at sub-confluence and relative cell numbers quantified by SRB staining at time points optimized for each system (48 h: 3C and CASM3C systems; 72 h: BT and HDF3CGF systems; 96 h: SAg system). SRB was performed by staining cells with 0.1% SRB after fixation with 10% TCA and reading wells at 560 nm.Viability and proliferation of PBMC (T cells) was quantified by Alamar Blue reduction for the SAg and BT systems. For PBMC viability (referred to as PBMC Cytotoxicity within the assay endpoint names), cells were plated (75,000/well in a 96-well plate) and then chemical samples added for 1 h before addition of activators, SEB and TSST-1 (20 ng/mL final concentration each). Cells were incubated for 90 h. Then, Alamar Blue (20 uL/well) (Invitrogen, Cat DAL1100) was added for 6 h, and the plates were read with a fluorescence microplate reader at 546/580 nm (excitation/emission). For PBMC proliferation, cells were plated and activated as above but incubated for only 16 h prior to addition of Alamar Blue. Plates were read after 6 h.
On to `CN(C)C(=O)NC1(c2ccccc2)CCN(CCC[C@]2(c3ccc(Cl)c(Cl)c3)CCCN(C(=O)c3ccccc3)C2)CC1`, for which the result was inactive.
Still for that read-out and setting: with `O=[Si]=O` the entry was “inactive”; with `CCCCCCC(C=O)=Cc1ccccc1`, “inactive”.
Consider `CC(C)c1cccc(C(C)C)c1NC(=O)NS(=O)(=O)c1cc(C(C)(C)O)co1`, for which the outcome was inactive.
By AC50 is commonly meant the midpoint of the concentration-response curve, whichever way the signal moves. Take `CCN(CC)CCOc1ccc(C(=C(Cl)c2ccccc2)c2ccccc2)cc1`: the concentration at half-maximal activity (AC50) was 12.6 µM (active).
Turning to `c1ccc2occc2c1`, the result was inactive.
Still for that read-out and setting: then `O=C(NS(=O)(=O)/C=C/c1cccs1)c1ccc(F)cc1Br`, with “inactive”.
Still for that read-out and setting: then `CC(=O)S[C@H](C(=O)N[C@H]1Cc2ccccc2[C@H]2CCC[C@@H](C(=O)O)N2C1=O)C(C)C`, with “inactive”; and `CS(=O)(=O)c1ccc([C@@H](C[C@H]2CCC(=O)C2)C(=O)Nc2cnccn2)cc1Cl`, with “inactive”; and `Cc1ccc(C(C)(C)C)c(O)c1`, with “inactive”.
The same measure, in the same setting: with `CC(=O)[C@@]1(O)CC[C@H]2[C@@H]3CCC4=CC(=O)CC[C@]4(C)[C@H]3CC[C@@]21C` the entry was “inactive”; with `Nc1nc(Cl)nc2c1ncn2[C@H]1C[C@H](O)[C@@H](CO)O1`, “inactive”.
Take `O=C1O[C@H]([C@H](O)CO)C(O)=C1O`: the outcome was inactive.
Same read-out and setting: then `Cc1cn([C@H]2C=C[C@@H](CO)O2)c(=O)[nH]c1=O`, with “inactive”; and `C=CCCCCCCCCCCCC`, with “inactive”; and `O=C(O)CC(O)(CC(=O)O)C(=O)O`, with “inactive”.
In the case of `CCCC[C@H]1CN(CC2CCOCC2)C(=O)OC12CCN(C1(C)CCN(C(=O)c3c(C)ncnc3C)CC1)CC2`, the result was inactive.
Still for that read-out and setting: then `Cc1occc(=O)c1O`, with “inactive”; and `CCCCC(CC)CO` (stereo not given), with “inactive”; and `Cc1ccc(-c2cc(C(F)(F)F)nn2-c2ccc(S(N)(=O)=O)cc2)cc1`, with “inactive”.
Turning to `N[C@@H](Cc1c[nH]c2ccccc12)C(=O)O`, the outcome was inactive.
Consider `CCCCCCCCCCCCCCOS(=O)(=O)O`, for which the AC50 was 7.76 µM (active).
On to `CC(C)(C)c1ccccc1`, for which the result was inactive.
With `CC(=O)CC(c1ccccc1)c1c(O)c2ccccc2oc1=O` (stereo not given), the result was inactive.
In the case of `O=C1c2c(O)cccc2Cc2cccc(O)c21`, the AC50 is 20 µM (active).
As to `O=C(Oc1ccccc1)c1cccc(C(=O)Oc2ccccc2)c1`, the outcome was inactive.
Same read-out and setting: with `O=NO` the entry was “inactive”.
On to `CC(=O)O`, for which the result was inactive.
On the same count and under the same terms, then `CC(C)NCC(O)c1ccc(O)c(O)c1` (stereo not given), with “inactive”.
For `O=C(N[C@@H](c1ccccc1)[C@@H]1CCCCN1)c1cccc(C(F)(F)F)c1Cl`, the half-maximal activity concentration (AC50) was 12.4 µM (active).
For `Oc1ccccc1O`, the result was inactive.
The same measure, in the same setting: then `CC1(C)C(=O)NC(=O)N1CO`, with “inactive”.
On the same count and under the same terms, with `CC(C)c1cccc(C(C)C)c1` the entry was “inactive”.
Still for that read-out and setting: then `Oc1ccc(O)cc1`, with “inactive”.
As for `CCCC(=O)O`, the result was inactive.
`CCCCCCCCCC[N+](C)(C)[O-]`: the AC50 was 0.0209 µM (active).
For `CSc1ccc(Oc2ccc(S(N)(=O)=O)cc2CN(C)C)cc1C`, the outcome was inactive.
Turning to `CC(N)=O`, the outcome was inactive.
On the same count and under the same terms, then `O=C1CCCCC1`, with “inactive”.
As for `Cn1cnc2c1c(=O)[nH]c(=O)n2C`, the result was inactive.
